# Measurements reported in paper PMC11006913.
# Molecular target: NKX3-2 (Homo sapiens, UniProt P78367 192-278)
# Assay: PBM; 200 nM protein, PBS
# Details: dsDNA, one strand shown
# NKX3-2, sequence (P78367 192-278): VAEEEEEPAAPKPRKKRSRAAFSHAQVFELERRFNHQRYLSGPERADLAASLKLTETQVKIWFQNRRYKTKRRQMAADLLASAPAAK
row,Sequence,binding signal
1,AACCAGCC,"10.4 upbm affinity estimate (log intensity, higher = more binding, comparable within an allelic series)"
2,GGCCTCAC,"10.6 upbm affinity estimate (log intensity, higher = more binding, comparable within an allelic series)"
3,AAGCCGCC,"10.7 upbm affinity estimate (log intensity, higher = more binding, comparable within an allelic series)"
4,AGAAGAGG,"11.7 upbm affinity estimate (log intensity, higher = more binding, comparable within an allelic series)"
5,GAGAGTAC,"12.1 upbm affinity estimate (log intensity, higher = more binding, comparable within an allelic series)"
